Compound activity as filed in PubChem.
a7 integrin act – activators of alpha7 integrin expression for muscular dystrophy; alpha7betagal myoblasts, beta-gal FDG fluorescence, 48 h; Potency, µM (highest dose often 38.3 µM), inactives show at the highest dose activation, usual class: activators; 350,000 compounds, 0.064% hits;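 note: potency is the fitted concentration of half-maximal effect; 100% = response of the positive control SU9516; nearly all actives have a fitted effect of over 60% in size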
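Alpha7betagal+/- myoblasts (passage 13) were plated 16-24 hr, then exposed to compounds (1:260 dilution of DMSO stock) for 48 hours at 37C. After MPER lysis, β-galactosidase reporter activity was read as FDG fluorescence (ex 480/em 540) after 30 minutes.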
PI4K2A inh – PI4K2A (human) kinase inhibition; Q9BTU6; AID 1346378; activity change, negative = inhibition, % at 76.9 µM; purified PI4K2A, ADP-Glo luminescence, 1 h; active compounds read low; 420,000 compounds, 0.13% hits; in the data active = activity change below about -50%; inconclusive = mostly about -30% to -49%;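 note: -100% = wells without enzyme as full effect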
Target sequence (Q9BTU6 whole entry, looked up): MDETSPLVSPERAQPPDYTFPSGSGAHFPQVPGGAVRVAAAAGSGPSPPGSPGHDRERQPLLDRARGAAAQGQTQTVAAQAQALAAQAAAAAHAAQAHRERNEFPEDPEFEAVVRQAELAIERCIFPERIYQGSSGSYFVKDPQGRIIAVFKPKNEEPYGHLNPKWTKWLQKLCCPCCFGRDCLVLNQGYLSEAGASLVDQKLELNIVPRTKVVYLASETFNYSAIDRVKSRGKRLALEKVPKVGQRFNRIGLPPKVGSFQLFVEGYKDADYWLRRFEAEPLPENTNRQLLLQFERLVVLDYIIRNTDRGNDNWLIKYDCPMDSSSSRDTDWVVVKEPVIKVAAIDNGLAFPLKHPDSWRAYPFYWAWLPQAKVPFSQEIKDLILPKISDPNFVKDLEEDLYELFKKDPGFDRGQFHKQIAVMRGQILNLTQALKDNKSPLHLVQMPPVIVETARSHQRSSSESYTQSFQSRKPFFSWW
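In this quantitative HTS, ADP production by PI4K2A was quantified luminescently after 1 h at ambient temperature; 100 microM adenosine served as plate-quality control.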
rTrxR1 inhibitor – inhibitors of rat thioredoxin reductase 1. recombinant rTrxR1, NADPH fluorescence consumption, selenite substrate. Potency, µM (doses to about 114 µM), for inactives: at the top dose activity change, negative = inhibition, hits mostly inhibitors. 390,000 compounds, 1% hits; note: potency is the fitted concentration of half-maximal effect; nearly all actives have a fitted effect of over 65% in size
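Rat TrxR1 (90 nM in the dispensed reagent) was pre-reduced with 400 uM NADPH for 5 min at room temperature, then incubated with compound for 15 min. After 400 uM selenite was added, NADPH fluorescence (Ex 340/Em 450 nm) was followed for 8 min.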
GALK inhibitor – galactokinase (human) inhibition; P51570; Purified GALK, Kinase-Glo residual ATP luminescence; Potency, µM (titrated, usually from 57.5 µM), without a hit: top-dose activity change, negative = inhibition, hits mostly inhibitors; 270,000 compounds, 0.007% hits; note: potency is the fitted concentration of half-maximal effect
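Human GALK (5 nM) with 35 uM ATP and 100 uM galactose in 20 mM HEPES pH 8.0, 5 mM MgCl2, 60 mM NaCl, 1 mM DTT, 0.01% BSA. After 1 h at room temperature, leftover ATP was read by Kinase-Glo Plus luminescence.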
LDHA block – blocks human lactate dehydrogenase A. P00338. AID 1347041. purified LDHA, NADH/diaphorase-resazurin fluorescence; active compounds read low. 480,000 compounds, 0.15% hits. activity change, % (values are at about 110 or 230 µM); in the data active = activity change below about -30%; inconclusive = mostly about -25% to -30%;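 note: plate controls were DMSO wells for no effect and wells without enzyme for full effect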
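Enzyme activity of human lactate dehydrogenase 5 (2 nM; 0.06 mM NADH, 0.2 mM pyruvate, 5 min, RT) is measured via a resazurin/diaphorase fluorescence readout of residual NADH.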
TrxR1 substrate – substrates of rat thioredoxin reductase 1. purified TrxR1 substrate turnover, NADPH consumption readout. Potency, µM (highest dose often 114 µM), without a hit: at the top dose activity change, negative = substrate turnover. 390,000 compounds, 0.01% hits. AID 588456; note: potency is the fitted concentration of half-maximal effect; nearly all actives have a fitted effect of over 50% in size
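Rat TrxR1, dispensed at 90 nM, was prereduced with 400 uM NADPH (final) for 5 min at ~22 deg C, then incubated with compound 15 min before 400 uM selenite. A first-read NADPH fluorescence drop versus no-compound background flagged substrates.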
* hit, by the source's call; ? = inconclusive; / = no result given; ! = not confirmed by another sample; [ ] = remark or other dose. This is a sample that favours compounds with a hit; in the whole collection about 1.1% have one here. Unless noted, calls come from the whole dose curve; as a rule, active = well fitted curve in the direction sought with a large enough effect; inconclusive = small, poorly fitted or top-dose-only effect, or another doubt; inactive = no such curve, though single readings can be large; an effect the other way counts as inactive or inconclusive. Unless noted, % is set by controls: 0 for no effect and ±100 for the full control effect.

SMILES	a7 integrin act	PI4K2A inh	rTrxR1 inhibitor	GALK inhibitor	LDHA block	TrxR1 substrate
Cc1cc(NC(=O)COc2c(C)cc(Cl)cc2Cl)ccc1NC(=O)c1ccco1	/	/	/	/	1	/
CC1=C(/C=C/C(C)=C/C=C/C(C)=C/C(=O)O)C(C)(C)CCC1	/	3	25µM*!	-2%	-6	8%[57.1 µM]
O=c1oc2ccccc2c(N2CCCCC2)c1CN1CCCC1	25%	4	5%	-2%	-4	4%
Cc1ccc(NC(=O)/C=C\C(=O)NCC(=O)O)cc1C	9%	1	45µM*	2%	-2	3%
COc1cccc(NC(=O)Cc2ccccc2)c1	9%	-9	16%[57.1 µM]	6%	0	-7%[57.1 µM]
O=C(CN1C(=O)NC2(CCCC2)C1=O)Oc1ccc2ccc(=O)oc2c1	24%	4	79µM*	/	3	855%
CC1(C)CCC2=C(O1)c1ccccc1C(=O)C2=O	/	-52*	25µM*!	/	18	18µM*
CN(CC(=O)Nc1ccc(Oc2ccccc2)cc1)C1=NS(=O)(=O)c2ccccc21	/	/	/	/	-8	/
Cn1cccc1/C=C1\CCc2ccccc2C1=O	-2%	-56*	5%	14%	0	-7%
Cc1cc(-c2csc(N)n2)c(C)n1Cc1ccco1	-26%	?	16µM*	-4%	2	-4%
COc1cccc(/C=C/c2nc(C#N)c(N3CCCCCC3)o2)c1	/	-1	81%	/	-5	351%
CCCCCCNC(=O)c1cc(-c2ccccc2)nc2ccccc12	/	/	/	/	1	/
CC(C)(C)c1cc(NC(=O)CS(=O)(=O)c2ccc(F)cc2)on1	/	/	/	/	-20	/
CCCC(C)NC(=O)Nc1cc(C(=O)NC2CC2)ccc1C (stereo unspecified)	/	/	/	/	-34*	/
CC(C)(C)C(=O)Nc1ccc2c(c1)C(=O)C(=O)c1ccccc1-2	/	/	6.3µM*	/	53	3.2µM*
Cn1cnc([N+](=O)[O-])c1Sc1ncnc2nc[nH]c12	10%	-3	25µM*	1%	4	7%[57.1 µM]
Cc1ccccc1C(=O)NCCc1sc2nc(-c3ccc(F)cc3)nn2c1C	/	/	/	/	0	/
O=C(Nc1ccc2nc(-c3ccco3)c(-c3ccco3)nc2c1)NC1CC1	29%	?	4.5µM*	1%	13	1%
N#C/C(=C\c1cccc(Cl)c1)C(=O)c1ccccc1	-19%	-7	11µM*	-15%	-6	5%[57.1 µM]
O=C(Nc1cccc(O)c1)c1cc(-c2ccc3c(c2)OCO3)on1	-14%	-72*	24%	14%	0	8%
O=[N+]([O-])c1cccc(CN2CCN(Cc3ccco3)CC2)c1	-28%	-3	9%	-2%	-43*	1%
Cn1ncc(S(=O)(=O)Cc2ccccc2)c(Cl)c1=O	-21%	-1	1.1µM*	2%	-7	10%[57.1 µM]
O=C(NCc1ccccc1)[C@@H]1CCCN1C(=O)[C@@H]1CCCN1C(=O)c1cccs1	/	11	/	/	-2	/
CC(C)(C)c1ccc(-c2nc(-c3ccc(Br)o3)no2)cc1	/	/	/	/	-31*	/
C/C(=N\NC(=O)c1nnn(-c2nonc2N)c1-c1cccs1)c1ccncc1	5%	0	35µM*	-5%	-12	2%
SMILES	a7 integrin act	PI4K2A inh	rTrxR1 inhibitor	GALK inhibitor	LDHA block	TrxR1 substrate
COc1cc2c(C#N)c(N3CCN(C)CC3)nc(N)c2c(N)n1	/	/	/	-1%	/	/
CCN1CCN(C(c2ccccc2Cl)c2c(O)cc(C)n(Cc3ccco3)c2=O)CC1 (stereo unspecified)	/	-4	8.9µM*	/	1	3%[57.1 µM]
N#CC1(NC(=O)COC(=O)c2cc(O)c3ccccc3c2O)CCCCC1	9%	-14	28µM*	/	27	-2%
Cc1cc(NC(=O)c2ccc(NC(=O)C3=CSCCO3)cc2)ccc1Br	/	/	/	/	4	/
N#CCC(=O)c1c[nH]c2ccccc12	/	/	/	/	1	/
O=C(O)CCS(=O)(=O)c1nc(-c2cccs2)cc(C(F)(F)F)n1	4%[7.66 µM]	9	?	-5%	-5	104%
Cc1ccc(S(=O)(=O)CNC(=S)c2ccc3ccccc3c2)cc1	13%	41	40µM*	-2%	-2	-16%
O=C(Cc1ccccc1)Nc1cccc(N2C(=O)C=CC2=O)c1	-50%	4	3.5µM*	2%	-6	0%
COc1ccccc1CNc1cc(C)ccn1	2.5µM*	3	31%	-3%	-3	3%
CCC(C)N(CC(=O)Nc1cccc(C)c1C)C(=O)CCl (stereo unspecified)	-62%	4	28µM*	7%	3	0%[57.1 µM]
NC(N)=N/N=C/c1cccc([N+](=O)[O-])c1	/	/	/	/	-3	/
O=C(COC(=O)c1ccc(S(=O)(=O)NCc2ccco2)cc1)Nc1ccccc1	-31%	6	-13%	/	-5	-1%
O=C(/C=C1\C(=O)Nc2ccccc21)/C=C1\C(=O)Nc2ccccc21	-14%	-3	1µM*	-4%	4	1%
CCCCC#Cc1ccc(C(=O)NNC(=O)Nc2ccccc2)o1	11%	-1	14%[57.1 µM]	-2%	-39*	7%[57.1 µM]
COC(=O)CSc1ccccc1C(=O)OC	2%	5	8%	0%	4	4%
CSc1cccc(NS(=O)(=O)c2cn(C)cn2)c1	-1%	-4	50µM*	4%	-6	-4%
COc1ccc(CCNC(=O)c2ccc3nc(-c4ccco4)c(-c4ccco4)nc3c2)cc1OC	7%	?	2.5µM*	-2%	7	-4%
Cc1ccc(C(=O)OCC(=O)N(CC(C)C)c2c(N)n(Cc3ccccc3)c(=O)[nH]c2=O)cc1[N+](=O)[O-]	0%	0	13%	/	-7	11%
CCCn1c(CCC(=O)O)ccc1-c1cccs1	22%	3	50µM*	-1%	-6	31%
O=C(NC(=S)Nc1ccccc1)c1ccc(Br)o1	0%	-6	-15%	0%	-2	-1%
CCCCn1nnnc1CSc1nnc(-c2ccccc2)n1-c1ccccc1	/	/	/	/	-31*	/
COc1ccc(Br)cc1CNc1ccc2[nH]c(=O)[nH]c2c1	4%	-2	-26%	-1%	2	-3%
